The values that follow come from PubChem BioAssay AID588763 (NMMLSC, 2011).

This assay has as its target Beta-2 adrenergic receptor (Homo sapiens) (UniProt P07550). Nature of the assay: ADRB2 activation measured by internalization – cell-based, FAP fluorogen, flow cytometry, cherry pick 1, dose response (AID 588763).

Potency and affinity values are given separately. Active and inactive are the calls of the source. Entries that show only a call come without a potency. No rule for the calls is given here.

Chain of Beta-2 adrenergic receptor (Homo sapiens) (P07550 whole entry, looked up): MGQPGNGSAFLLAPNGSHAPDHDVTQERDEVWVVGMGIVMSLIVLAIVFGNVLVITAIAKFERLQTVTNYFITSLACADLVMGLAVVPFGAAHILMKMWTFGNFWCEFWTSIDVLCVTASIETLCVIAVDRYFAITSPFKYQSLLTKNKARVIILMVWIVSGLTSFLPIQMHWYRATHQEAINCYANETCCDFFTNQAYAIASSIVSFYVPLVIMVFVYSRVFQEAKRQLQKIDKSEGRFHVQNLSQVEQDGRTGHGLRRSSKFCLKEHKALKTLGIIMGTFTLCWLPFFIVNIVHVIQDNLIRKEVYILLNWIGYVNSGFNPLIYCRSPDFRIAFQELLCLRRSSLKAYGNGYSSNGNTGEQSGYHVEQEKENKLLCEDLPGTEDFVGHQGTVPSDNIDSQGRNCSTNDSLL

With `Cc1ccc(S(=O)(=O)c2ccc([N+](=O)[O-])o2)cc1`, the compound was called inactive.

Regarding `COc1cccc(-c2ccc(NC(=O)C3CCCN(Cc4cnn(C(C)C)c4)C3)cc2)c1` (configuration not stated), the call was inactive.

Turning to `COCC(C)NC(=O)CCS(=O)(=O)c1nc(-c2ccc(OC)cc2)cc(C(F)(F)F)n1` (configuration not stated), the compound was classed as inactive.

For `COc1ccc(Cn2nc(-c3ccccc3)c(N3CCCCC3)cc2=O)cc1`, the outcome was inactive.

With `COc1ccccc1C(=O)Nc1ccc2oc(-c3ccc(F)cc3)nc2c1`, the compound was called inactive.

`Cc1ccc(-c2nc(NC(=O)c3cc(C(C)(C)C)nn3C)sc2C)cc1Cl`: the call was inactive.

With `CCOc1ccc(NC(=O)COc2ccc(S(=O)(=O)N3CCCC3)cc2)cc1`, the outcome was inactive.

As to `O=C(Nc1cccc(-c2nc3cccnc3s2)c1)C1c2ccccc2Oc2ccccc21`, the compound was classed as inactive.

`Cc1cccc(C)c1NC(=O)Cn1nnc(-c2ccc(N3CCOCC3)cc2)n1`: the result was inactive.

Take `Cc1ccccc1OCc1nc(-c2ccc(NC(=O)c3ccc4c(c3)OCO4)cc2)no1`: the result was inactive.

As to `O=C(Nc1ccc(S(=O)(=O)N2CCCCC2c2cccnc2)cc1)c1ccccc1F` (configuration not stated), the compound was classed as inactive.

Turning to `COc1ccc(Cl)c(NC(=O)Cn2nnc(-c3ccccc3N)n2)c1`, the compound was classed as inactive.

For the compound `O=C(c1ccc(OC2CCN(Cc3ccccc3C(F)(F)F)CC2)cc1)N1CCCCC1`, the compound was called inactive.

Take `O=[N+]([O-])c1cnc(Sc2ccncn2)s1`: the call was inactive.

For `CCOc1ccc(NC(=O)COc2ccc(S(=O)(=O)N3CCOCC3)cc2)cc1`, the call was inactive.

Take `COCc1ccc(CN2CCCC(C(=O)Nc3ccc(-c4cccc(OC)c4)cc3)C2)o1` (configuration not stated): the call was inactive.

For `CN(C)c1ccc(-c2nnn(CC(=O)Nc3ccccc3N3CCOCC3)n2)cc1`, the compound was classed as inactive.
